High-throughput results: PubChem BioAssay, National Center for Advancing Translational Sciences (NCATS)
HCV inhibitor: qHTS Assay for Inhibitors of Hepatitis C Virus (HCV); Huh7.5.1 HCVcc-Cre infection, luciferase reporter, 44 h; Potency, µM (highest dose often 41.8 µM), without a hit: at the highest dose activity change, negative = inhibition, most hits filed as inhibitors; 3.4% of 340,000 active; AID 651820, 2012; also: potency is read from the fitted curve at half-maximal effect; % is scaled to controls: 0 for no effect and ±100 for the full control effect
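Infectious HCV cell culture screen: compound-treated cells (1,000/well, pre-plated 4 h) are infected with HCVcc-Cre at roughly 0.5 moi and grown 44 h. Infection is quantified by luciferase signal after 15 min substrate incubation at room temperature.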
Pf growth 48h: Primary qHTS for delayed death inhibitors of the malarial parasite plastid, 48 hour incubation. P. falciparum luciferase growth in erythrocytes, 48 h. Potency, µM (top dose mostly 28.7 µM), for inactives: at the highest dose activity change, negative = inhibition, hits mostly inhibitors. 5.9% of 310,000 active; also: potency is read from the fitted curve at half-maximal effect; % is scaled to controls: 0 for no effect and ±100 for the full control effect
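A one-generation exposure of luciferase-tagged malaria parasites in RPMI 1640/Albumax erythrocyte culture, 37 C and 5% CO2. Inhibition is inferred from decreased luminescence after adding detection reagent.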
Shiga toxin inh: A qHTS for Small Molecule Inhibitors of Shiga Toxin. Vero cells, Shiga toxin protein synthesis inhibition reporter. inhibition, % at 38.7 µM. 9.2% of 290,000 active. AID 2315, 2010; in the data active = inhibition mostly above about 28%, no sharp cut-off; inactive = mostly below about 43%; also: 0% is about no effect
Pf growth 96h: Primary qHTS for delayed death inhibitors of the malarial parasite plastid, 96 hour incubation; P. falciparum luciferase reporter growth, 96 h; Potency, µM (top dose mostly 28.7 µM), for the others: at the highest dose activity change, negative = inhibition, actives largely listed as inhibitors; 6.9% of 320,000 active; also: potency is read from the fitted curve at half-maximal effect; % is scaled to controls: 0 for no effect and ±100 for the full control effect
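Plates of compound plus infected erythrocytes (2% hematocrit, 0.05% parasitemia final) incubate 96 hours, 37 C, 5% CO2. Detection reagent added; reduced luminescence from the parasites' luciferase reporter flags inhibition.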
AMA1 RON2 block: qHTS for Inhibitors of AMA1-RON; Towards Development of Antimalarial Drug Lead: Primary Screen; 0.2% of 360,000 active; Potency, µM (highest dose often 58.2 µM), without a hit: at the highest dose activity change, negative = inhibition, hits mostly inhibitors; Plasmodium falciparum AMA1 (3D7) - RON2 peptide interaction; AlphaScreen AMA1-biotinylated RON2 peptide binding;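 also: potency is read from the fitted curve at half-maximal effect; 0% = vehicle wells and -100% = peptide control; nearly all actives have a fitted effect of over 45% in size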
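AMA1 (3D7) with his tag at 25 nM final met compounds first, then biotinylated RON2 peptide at 25 nM; detection used donor plus acceptor beads, 10 µg/mL apiece, read by AlphaScreen after 30 min at room temperature.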
CHX counter: Cycloheximide Counterscreen for Small Molecule Inhibitors of Shiga Toxin; cell reporter, cycloheximide protein synthesis inhibition counterscreen; max response, %; 12% of 300,000 active; in the data active = max response mostly above about 13%, no sharp cut-off; inactive = mostly below about 14%; also: read at 38.3 µM for the half of the compounds with a filed dose; 0% is about no effect
* = called active by the depositor; i = inactive; ? = inconclusive; · = not tested or not shown; [ ] = another dose, or the depositor's remark. Rows were chosen to be rich in hits. Some 21% of all compounds tested hit in one or more screens of this group. Unless noted, calls follow the shape of the dose curve; as a rule, active = well fitted curve in the direction sought with a large enough effect; inconclusive = small, poorly fitted or top-dose-only effect, or another doubt; inactive = no such curve, though single readings can be large; an effect the other way counts as inactive or inconclusive.

SMILES	HCV inhibitor	Pf growth 48h	Shiga toxin inh	Pf growth 96h	AMA1 RON2 block	CHX counter
C=CCc1cc(Cl)ccc1OCCCNCCO	?	9.3µM*	-7	66%	18%	-1
Cc1ccc2cc(CCNC(=O)c3ccc(S(=O)(=O)N4CCOCC4)cc3)c(=O)[nH]c2c1C	?	?	-5	12µM*	-7%	-2
Cc1ccc2nc(-c3cccc(Br)c3)c(Cc3ccccc3C(F)(F)F)n2c1	·	·	·	·	-3%	·
CC(=O)Nc1ccc(NC(=O)c2ccc3c(c2)CCN3S(C)(=O)=O)cc1	-16%	0%[0.00184 µM]	4	-8%	6%	1
COc1ccc(-n2cnc3c(N)nc(N)nc32)cc1	19%	·	·	·	2%	·
CC(=O)N1CCC(C(=O)OCc2ccccc2F)(c2ccccc2)CC1	-14%	7%	36	0%	-3%	-2
O=C(c1c(F)cccc1F)N(Cc1ccccn1)C1CC1	2%	0%	56	·	2%	24*
Brc1ccc(Cn2c(-c3cncs3)nc3ccccc32)cc1	?	?	94*	-95%	1%	33*
Cc1ccc(S(=O)(=O)N(C)C)cc1NC(=O)Nc1ccccc1	-2%	4.1µM*	-10	17%	-9%	-3
c1nc[n]([Sn]([CH]2CCCCC2)([CH]2CCCCC2)[CH]2CCCCC2)n1	·	·	2	·	·	4
Cc1occc1-c1nnc(SCC(=O)N2c3ccccc3CCc3ccccc32)n1C	-2%	7.4µM*	25	·	-10%	7
Cc1nc2c(sc(=S)n2Cc2ccco2)c(=O)n1CC(=O)Nc1cc(F)ccc1F	13µM*	-25%	-4	?	-3%	5
COc1cccc2c(=O)cc(C)n(CC(=O)Nc3ccc(C)c(C)c3)c12	5µM*	0%	-9	0%	-11%	-2
COC(=O)C1=C[C@@H](C(=O)OC)C2C3=C(C(=O)[C@@]2(C)NC(=O)c2ccccc2)[C@H](C)[C@@H]2C(=O)N(C)C(=O)[C@@H]2[C@@H]3C1 (stereo partly drawn)	·	·	23	·	·	2
CCC(C)(C)NC(=O)/C=C/c1cnc2ccccc2n1	2%	269%	77*	182%	5%	73*
Cc1cc(NCc2ccccc2)nc2ccccc12	?	?	19	17%	12%	15
COc1ccc(-c2oc3ccc(N4CCOCC4)cc3c2/C=C/c2ccc(OC)c(OC)c2)cc1	-15%	?	30*	12µM*	0%	12*
CCOC(=O)Nc1ccc2c(c1)N(C(=O)CN(C)C)c1ccccc1CC2	-27%	-7%	-7	10µM*	0%	-2
Cc1cc(C)n(-c2nc3c(c(=O)[nH]c(=O)n3C)n2Cc2ccccc2)n1	2µM*	17%	-13	0%	-3%	-3
O=C(COC(=O)C1CC1)Nc1ccc(OC(F)F)cc1	14%	·	24*	59%	1%	26*
CC1CCCCC12NC(=O)N(CC(=O)NNC(=O)c1ccc(Br)cc1)C2=O (stereo not drawn)	0%	·	·	·	51%	·
C=CCOC(=O)C1=C(C)NC(=S)C(C#N)(CC=C)C1c1ccccc1Cl (stereo not drawn)	-23%	1.5µM*	-9	1.5µM*	12%	-1
CCC1=C([N+](=O)[O-])C(c2ccc3c(c2)OCO3)NC(=O)N1 (stereo not drawn)	10%	18%	·	-6%	7%	-3
Cc1ccc(S(=O)(=O)NCCCCCC(=O)Nc2c(C)n(C)n(-c3ccccc3)c2=O)cc1	-1%	1%	16	4%	10%	-1
Oc1c(Cl)cc(CN2CCCCC2)c2cccnc12	·	3.7µM*	-6	1%	·	-1
SMILES	HCV inhibitor	Pf growth 48h	Shiga toxin inh	Pf growth 96h	AMA1 RON2 block	CHX counter
CN(C)C(=O)CCc1ccc2c3c([nH]c2c1)[C@]1(C)[C@@H](C(=O)N2CCCCC2)C[C@H](CC(=O)NCc2cccc(C(F)(F)F)c2)C(=O)N1CC3	?	·	·	·	-9%	·
Cc1ccc(N2C(=O)C3C4CC(=O)C(c5ccccc54)C3C2=O)cc1 (stereo not drawn)	21%	28%	-26	59%	-5%	-1
Cc1ccc(OCCN2C(=O)CSC2=O)cc1	4%	5%	20	4%	1%	22*
Cc1c(C(=O)N(Cc2ccccc2)C(C)C)oc2ccc(S(=O)(=O)N3CCOCC3)cc12	?	?	-6	11%	-10%	1
CCCNC(=O)C1(C)CCCN(Cc2cccc(Oc3ccccc3)c2)C1 (stereo not drawn)	·	·	·	·	2%	·
O=C1CCCN1c1ccc(S(=O)(=O)NCCOc2ccccc2)cc1	-23%	-27%	-2	?	36%	-2
CCCCCCCCN1C(=O)[C@H](CC(=O)NCCCN2CCCC2=O)C[C@@]2(C(=O)OC)CC(C)(C)CC=C12	·	·	·	·	-3%	·
Cc1ccc(Nc2nc(N)nc(CN3CCN(Cc4ccc5c(c4)OCO5)CC3)n2)c(C)c1	?	12µM*	-5	?	24%	8
O=C(CC(=O)c1cc(Cl)ccc1O)c1ccccc1	?	?	74*	?	36%	55*
O=C(O)c1cccc(NC2=C(Cl)C(=O)c3ccccc3C2=O)c1	?	27%	25	-23%	-25%	13
CCCNS(=O)(=O)c1ccc(OCC(=O)NCC2CCCO2)cc1 (stereo not drawn)	14%	-4%	-9	7%	0%	-7
Nc1ncc(Br)cc1S(=O)(=O)NCCC(=O)N1CCN(c2ccccc2)CC1	3%	6.6µM*	-9	34%	5%	-6
Cc1ccc(Nc2nc(N)nc(CN3CCN(Cc4ccc5c(c4)OCO5)CC3)n2)cc1	-27%	10µM*	-1	·	-12%	-3
Cc1cc(-c2ccccc2C(=O)Nc2ccccc2O)on1	-9%	6%	-5	-2%	7%	-3
O=c1[nH]c(=O)n(Cc2ccccc2)c(O)c1C=NCCN1CCOCC1	8%	-2%	-12	·	59%	-2
CCCCCCCCN1C(=O)[C@H](CC(=O)NCCc2ccccc2OC)C[C@@]2(C(=O)OC)CC(C)(C)CC=C12	·	·	·	·	-11%	·
Cc1[nH]c(=O)[nH]c(=O)c1S(=O)(=O)N1CCCC(C(=O)N2CCN(c3cccc(C(F)(F)F)c3)CC2)C1 (stereo not drawn)	15%	-15%	-9	0%	-8%	-3
S=C(NCCCN1CCOCC1)NCCCN1CCOCC1	-9%	3%	-8	-13%	-10%	-3
